Assay [1] can be described thus: Nuclear factor erythroid 2-related factor 2/antioxidant responsive element (Nrf2/ARE) small molecule agonists: qHTS cell viability counter screen in human keratinocytes (AID 1919968; active = well fitted curve in the direction sought with a large enough effect in the repeat runs; an effect the other way counts as inactive or inconclusive; also: nearly all actives have a fitted effect of over 55% in size). The method, boiled down:
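In human HaCaT keratinocytes stably expressing an ARE-driven luciferase, compound exposure lasted 23 h at 37 C under 5% CO2. Viable cells are quantified with a protease-based fluorogenic reagent (CellTiter-Fluor) read 1 h after addition.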

A short description of assay [2]: Nuclear factor erythroid 2-related factor 2/antioxidant responsive element (Nrf2/ARE) small molecule agonists: luciferase reporter gene qHTS assay in human keratinocytes (AID 1919969). Also: nearly all actives have a fitted effect of over 35% in size. Also: potency is read from the fitted curve at half-maximal effect.
The target of assay [3] is Gonadotropin-releasing hormone receptor (Homo sapiens) (UniProt P30968). The experiment in a line: Human gonadotropin-releasing hormone receptor (GnRHR) small molecule agonists, calcium flux assay in GnRHR-HEK293 cells (AID 1920063). Also: nearly all actives have a fitted effect of over 35% in size. The method, boiled down: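 Intracellular calcium rise is the read-out: engineered human GnRHR HEK293 cells, dye-loaded, are exposed to DMSO-dissolved compounds and fluorescence at Ex/Em 480/540 is tracked for 3 min.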
Gonadotropin-releasing hormone receptor (Homo sapiens), sequence (P30968 whole entry, looked up): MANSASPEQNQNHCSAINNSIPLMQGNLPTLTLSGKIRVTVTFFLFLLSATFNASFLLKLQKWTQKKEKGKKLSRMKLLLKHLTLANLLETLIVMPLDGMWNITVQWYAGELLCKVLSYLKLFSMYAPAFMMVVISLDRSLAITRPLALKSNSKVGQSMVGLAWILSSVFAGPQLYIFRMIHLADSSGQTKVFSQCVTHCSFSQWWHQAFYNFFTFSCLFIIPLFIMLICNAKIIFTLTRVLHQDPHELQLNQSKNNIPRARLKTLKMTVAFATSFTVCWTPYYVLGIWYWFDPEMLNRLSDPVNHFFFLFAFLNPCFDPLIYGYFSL
(Calcium assays in cells follow changes in intracellular calcium, usually with a dye or a luminescent sensor.)

In assay [4] the target is KiSS-1 receptor (Homo sapiens) (UniProt Q969F8). The experiment in a line: Human kisspeptin (KISS1R) small molecule agonists, calcium flux assay in KISS1R-HEK293 cells (AID 1920064; active = well fitted curve in the direction sought with a large enough effect in the repeat runs; an effect the other way counts as inactive or inconclusive). The method, boiled down: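 Concentration-response testing used 15 concentrations in triplicate on human KISS1R-expressing HEK293 cells. Calcium-dependent fluorescence (Ex/Em 480/540) was followed kinetically for 3 min after compound transfer.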
KiSS-1 receptor (Homo sapiens), sequence (Q969F8 whole entry, looked up): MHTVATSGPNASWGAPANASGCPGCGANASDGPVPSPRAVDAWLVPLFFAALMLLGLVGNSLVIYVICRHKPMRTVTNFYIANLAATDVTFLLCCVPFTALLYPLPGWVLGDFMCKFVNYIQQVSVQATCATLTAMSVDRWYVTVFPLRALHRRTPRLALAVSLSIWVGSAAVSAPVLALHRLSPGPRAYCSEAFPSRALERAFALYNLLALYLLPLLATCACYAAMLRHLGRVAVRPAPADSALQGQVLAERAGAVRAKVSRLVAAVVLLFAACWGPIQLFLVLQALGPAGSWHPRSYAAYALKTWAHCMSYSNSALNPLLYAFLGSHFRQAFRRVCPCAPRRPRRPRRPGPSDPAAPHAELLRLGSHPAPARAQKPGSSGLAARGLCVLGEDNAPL

The nature of assay [5]: p53 small molecule agonists, cell-based qHTS assay with human liver microsomes (AID 1963577).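 Also: p53 response element beta-lactamase reporter cells with liver microsomes plus NADPH.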 Put shortly:
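In this qHTS, p53 response-element beta-lactamase cells receive test compound together with a microsome/NADPH activating system (0.5 mg/mL final each) and are incubated 16 h at 37 C before LiveBLAzer fluorescence detection.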
In general terms: Quantitative high-throughput screening tests each substance at several concentrations.

Assay [6] in a line: p53 small molecule agonists, cell-based qHTS assay with rat liver microsomes (AID 1963578). The method, boiled down: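 Agonist mode in p53RE-bla reporter cells, with compounds co-incubated 16 h at 37 C alongside 0.5 mg/mL rat liver microsomes and 0.5 mg/mL NADPH (final), followed by a 2 h LiveBLAzer detection step.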
The nature of assay [7]: p53 small molecule agonists, cell-based qHTS assay with human liver microsomes: qHTS cell viability counter screen (AID 1963579). Also: nearly all actives have a fitted effect of over 45% in size. The method, boiled down:
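Metabolically activated exposure: compounds, human liver microsomes and NADPH (0.5 mg/mL final apiece) were added to p53RE-bla cells seeded 5 h earlier, left 16 h at 37 C, and then assessed for viability by CellTiter-Glo luminescence.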

Assay [8] can be described thus: p53 small molecule agonists, cell-based qHTS assay: qHTS cell viability counter screen (AID 1963581). Also: nearly all actives have a fitted effect of over 45% in size. Put shortly: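 Luminescence from CellTiter-Glo, reflecting ATP content, serves as the cytotoxicity measure; it is taken after the 2 h reporter substrate step in HCT-116 p53RE-bla cells dosed for 16 h at 37 C.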
Assay [9] in a line: p53 small molecule agonists, cell-based qHTS assay (AID 1963582; active = well fitted activation curve with a large enough effect in the signal ratio in the repeat runs, not every such curve was filed as active; the % refers to the signal ratio). Put shortly: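 After plating, p53RE-bla cells sat 5 h in the incubator; compounds or DMSO vehicle were pinned in; a 16 h incubation at 37 C followed; FRET substrate was added and, 2 h later at RT, fluorescence was measured.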
Assay [10] has as its target 5-hydroxytryptamine receptor 2A (Homo sapiens) (UniProt P28223). Kind of assay: 5-hydroxytryptamine receptor 2A (HTR2A) small molecule antagonists, cell-based qHTS assay (AID 1963586). Also: nearly all actives have a fitted effect of over 45% in size. Put shortly: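 CHO cells stably expressing human HTR2A were plated for 18 h at 37 C, then loaded with calcium dye for 1 h. Compounds were preincubated 5 min at room temperature before DOI (4 nM solution) was added. Kinetic fluorescence was read for 3 min.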

For assay [11] the target is unchanged. The experiment in a line: 5-hydroxytryptamine receptor 2A (HTR2A) small molecule agonists, cell-based qHTS assay (AID 1963587). Also: nearly all actives have a fitted effect of over 30% in size. Put shortly:
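HTR2A-CHO cells, plated 18 h at 37 C/5% CO2, dye-loaded 1 h at 37 C; compounds in DMSO added by pin tool (agonist mode). Intracellular calcium flux read as kinetic fluorescence on FDSS over 2 min at 1 s intervals.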

In assay [12] the target is Muscarinic acetylcholine receptor M1 (Homo sapiens) (UniProt P11229). The experiment in a line: Cholinergic receptor muscarinic 1 (CHRM1) small molecule antagonists, cell-based qHTS assay (AID 1963588). Also: nearly all actives have a fitted effect of over 40% in size. Put shortly:
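Compounds were tested at 15 concentrations in three independent runs. Dye-loaded CHRM1-CHO cells were exposed 5 min at room temperature before stimulation by acetylcholine added at 50nM. Intracellular calcium was read kinetically on FDSS for 3 min.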

Assay [13] has the same target. Kind of assay: Cholinergic receptor muscarinic 1 (CHRM1) small molecule agonists, cell-based qHTS assay (AID 1963589). Also: nearly all actives have a fitted effect of over 35% in size. Put shortly:
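Fluorescent calcium dye reports M1 activation in stably transfected CHO cells. Compounds, 15 concentrations, added after 1 h dye loading at 37 C; kinetic reading at 1 sec intervals.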

Assay [14] in a line: cAMP Responsive Elements (CRE) small molecule agonists, cell-based qHTS assay (AID 1963590). The method, boiled down: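 Compound exposure lasted 3 h at 37 C/5% CO2 in CRE-bla HEK 293T cells grown in assay medium with 10% dialyzed FBS and 25 mM HEPES. Reporter signal came from LiveBLAzer B/G FRET substrate, 2 h, room temperature.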
The nature of assay [15]: cAMP Responsive Elements (CRE) small molecule antagonists, cell-based qHTS assay (AID 1963591; active = well fitted inhibition curve with a large enough effect in the signal ratio in the repeat runs, not every such curve was filed as active; the % refers to the signal ratio). The method, boiled down: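 Stimulation used NKH477 at a final 0.25 uM for 3 h in compound-treated CRE-bla HEK293T cells, seeded 18 h beforehand. Reporter activity was measured with LiveBLAzer B/G FRET substrate after 2 h at room temperature.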
The target in assay [16] is Beta-2 adrenergic receptor (Homo sapiens) (UniProt P07550). The experiment in a line: Adrenergic beta2 receptor (ADRB2) small molecule antagonists, cell-based qHTS assay (AID 1963592). Also: nearly all actives have a fitted effect of over 50% in size. Also: potency is read from the fitted curve at half-maximal effect. The method, boiled down:
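Assay format: CHO-ADRB2 cells, 18-20hr seeding at 37C/5% CO2, then compound plus 1nM isoproterenol agonist mix for 0.5hr RT. Homogeneous time-resolved fluorescence cAMP detection after 1hr, expressed as 665/615 nm ratio.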

For assay [17] the target is unchanged. Kind of assay: Adrenergic beta2 receptor (ADRB2) small molecule agonists, cell-based qHTS assay (AID 1963593).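 Also: CHO cells stably overexpressing human ADRB2.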 Put shortly: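 CHO cells stably over-expressing ADRB2 were plated overnight at 37C, then dosed with compounds plus a stimulation mix containing 100uM IBMX and 25uM Ro-20-1724 for 0.5hr at room temperature. cAMP was measured by HTRF competition, 1hr.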

Assay [18] deals with D(2) dopamine receptor (Homo sapiens) (UniProt P14416). Kind of assay: Dopamine D2 receptor (DRD2) small molecule agonists, cell-based qHTS assay (AID 1963594). Also: nearly all actives have a fitted effect of over 35% in size. The method, boiled down: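 HEK293 cells stably expressing DRD2 were cultured 24 h at 37 C, then given Ro20-1724 (0.1 mM final) and compounds for 10 min at room temperature. NKH477 (200nM) was then added for 30 min. cAMP was read by HTRF.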
D(2) dopamine receptor (Homo sapiens), sequence (P14416 whole entry, looked up): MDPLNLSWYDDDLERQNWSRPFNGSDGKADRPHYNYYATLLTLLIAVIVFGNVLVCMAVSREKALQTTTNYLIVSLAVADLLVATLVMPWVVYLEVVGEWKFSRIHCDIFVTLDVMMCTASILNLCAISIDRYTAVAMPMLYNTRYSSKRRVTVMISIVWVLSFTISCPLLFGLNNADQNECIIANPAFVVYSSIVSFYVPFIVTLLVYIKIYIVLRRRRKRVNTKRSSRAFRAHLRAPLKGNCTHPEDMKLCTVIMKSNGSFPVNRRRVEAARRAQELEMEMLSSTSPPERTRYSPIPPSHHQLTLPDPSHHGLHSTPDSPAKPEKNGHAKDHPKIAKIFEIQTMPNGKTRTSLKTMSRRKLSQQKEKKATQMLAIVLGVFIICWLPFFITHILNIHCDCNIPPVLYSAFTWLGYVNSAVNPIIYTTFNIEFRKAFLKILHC

The target is the same in assay [19]. The experiment in a line: Dopamine D2 receptor (DRD2) small molecule antagonists, cell-based qHTS assay (AID 1963595; active = well fitted inhibition curve with a large enough effect in the signal ratio in the repeat runs, with a control signal flat; the % refers to the signal ratio). Put shortly: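 HEK293 cells stably expressing DRD2, preincubated with 0.1 mM Ro20-1724 and compounds 10 min, were stimulated with 200 nM NKH477 plus 12 nM quinpirole for 30 min at room temperature; cAMP measured by HTRF (665/620 nm).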
The nature of assay [20]: p53 small molecule agonists, cell-based qHTS assay with rat liver microsomes: qHTS cell viability counter screen (AID 1963580). Also: nearly all actives have a fitted effect of over 45% in size. Put shortly:
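Counter screen for cytotoxicity under metabolic activation: rat liver microsomes and NADPH, 0.5 mg/mL final each, added with compounds to p53RE-bla HCT-116 cells; 16 h at 37 C, then ATP luminescence read.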

Values joined by “and” are separate entries in the source; they are usually repeats but may differ in a detail not shown here. Equal entries are not always repeated. Results filed as inconclusive are left out. Some compounds were tested as several samples or in several runs, with calls that do not always agree. Active and inactive are the calls of the source. Unless noted, calls follow the shape of the full dose curve.

Muscarinic acetylcholine receptor M1 (Homo sapiens), sequence (P11229 whole entry, looked up): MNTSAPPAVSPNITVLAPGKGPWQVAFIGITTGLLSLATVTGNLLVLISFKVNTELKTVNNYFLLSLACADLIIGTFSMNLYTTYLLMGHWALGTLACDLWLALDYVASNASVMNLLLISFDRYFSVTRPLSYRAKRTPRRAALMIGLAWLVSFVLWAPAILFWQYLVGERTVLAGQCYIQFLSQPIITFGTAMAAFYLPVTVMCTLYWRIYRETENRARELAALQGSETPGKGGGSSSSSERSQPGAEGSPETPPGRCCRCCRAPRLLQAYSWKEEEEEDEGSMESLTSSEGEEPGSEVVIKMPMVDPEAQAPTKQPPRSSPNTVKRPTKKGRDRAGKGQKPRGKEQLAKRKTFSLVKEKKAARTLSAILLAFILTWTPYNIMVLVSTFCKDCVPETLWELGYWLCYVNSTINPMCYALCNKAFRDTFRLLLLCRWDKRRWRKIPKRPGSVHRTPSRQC
Beta-2 adrenergic receptor (Homo sapiens), sequence (P07550 whole entry, looked up): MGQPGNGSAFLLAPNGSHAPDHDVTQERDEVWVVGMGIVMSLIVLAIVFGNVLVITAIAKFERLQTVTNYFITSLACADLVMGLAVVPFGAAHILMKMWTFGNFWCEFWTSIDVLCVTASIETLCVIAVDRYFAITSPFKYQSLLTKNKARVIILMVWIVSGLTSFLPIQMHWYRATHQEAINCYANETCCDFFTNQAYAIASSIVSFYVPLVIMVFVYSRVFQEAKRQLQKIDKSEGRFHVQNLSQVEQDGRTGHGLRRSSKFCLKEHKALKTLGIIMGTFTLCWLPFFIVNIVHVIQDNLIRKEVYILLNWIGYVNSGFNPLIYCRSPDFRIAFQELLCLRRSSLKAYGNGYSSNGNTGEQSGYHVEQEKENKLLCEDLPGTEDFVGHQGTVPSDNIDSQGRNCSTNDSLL
5-hydroxytryptamine receptor 2A (Homo sapiens), sequence (P28223 whole entry, looked up): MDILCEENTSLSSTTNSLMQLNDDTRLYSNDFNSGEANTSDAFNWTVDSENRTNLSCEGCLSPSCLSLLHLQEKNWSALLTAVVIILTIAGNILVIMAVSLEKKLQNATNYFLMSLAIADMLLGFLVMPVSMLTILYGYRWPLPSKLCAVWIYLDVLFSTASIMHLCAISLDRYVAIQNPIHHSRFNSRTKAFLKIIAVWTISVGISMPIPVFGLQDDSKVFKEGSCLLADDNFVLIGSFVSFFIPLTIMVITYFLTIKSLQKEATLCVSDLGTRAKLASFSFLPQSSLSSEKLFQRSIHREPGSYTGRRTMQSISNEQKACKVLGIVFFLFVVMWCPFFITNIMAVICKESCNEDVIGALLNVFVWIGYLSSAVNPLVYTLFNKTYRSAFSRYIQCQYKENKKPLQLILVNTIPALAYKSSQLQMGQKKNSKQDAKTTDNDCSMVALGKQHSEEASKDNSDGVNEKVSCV

Turning to `C[Si](O[Si](C)(C)C)O[Si](C)(C)C`, the Potency result in [1], in assay [2], in [3], in assay [4], in [5] and in assay [6] was “inactive” each time. Besides, the Potency entry in assay [7], in assay [8], in [9], in assay [10], in assay [11] and in assay [12] was “inactive” in each case. Further, the Potency result in assay [13], in assay [14], in assay [15], in [16], in [17] and in assay [18] was “inactive” throughout. The Potency result in [19] is “inactive”.
Turning to `c1ccc2cc(Nc3ccc(Nc4ccc5ccccc5c4)cc3)ccc2c1`, the Potency entry in assay [1], in assay [2], in assay [3], in [4], in assay [6] and in [7] was “inactive” in each case. The Potency result in assay [8], in [9], in [10], in assay [11], in [12] and in [13] was “inactive” in each case. Further, the Potency entry in [14], in assay [15], in assay [16], in assay [17], in assay [18] and in assay [19] was “inactive” in each case.
Turning to `O=C(O)CS`, the Potency result in assay [1], in assay [3], in assay [4], in assay [7], in [20] and in [8] was “inactive” each time. Further, the Potency result in [10], in assay [11], in assay [12], in assay [13], in assay [14] and in [15] was “inactive” each time. Further, the Potency entry in [16], in assay [17], in assay [18] and in [19] was “inactive” each time. In addition, the Potency result in assay [2] was “inactive and 61.6 µM (active)”.
As for `CCCCCCCCCCCO`, the Potency result in [1], in [2], in assay [3], in assay [5], in assay [6] and in assay [7] was “inactive” in each case. Moreover, the Potency entry in assay [20], in assay [8], in [9], in assay [11], in assay [12] and in assay [14] was “inactive” throughout. Further, the Potency entry in assay [15], in assay [16], in assay [18] and in assay [19] was “inactive” throughout.
For `CC(=O)[C@@]1(O)CC[C@H]2[C@@H]3C[C@H](C)C4=CC(=O)C=C[C@]4(C)[C@@]3(F)[C@@H](O)C[C@@]21C`, the Potency entry in [1], in assay [2], in assay [3], in assay [5], in [6] and in assay [7] was “inactive” throughout. Moreover, the Potency entry in [20], in [8], in assay [9], in assay [15], in assay [16] and in assay [17] was “inactive” each time. The Potency entry in assay [18] and in [19] was “inactive” each time.
In the case of `CC1=C(C)S(=O)(=O)CCS1(=O)=O`, the Potency entry in assay [1], in assay [3], in assay [4], in assay [7], in assay [20] and in assay [8] was “inactive” each time. Also, the Potency entry in assay [9], in assay [10], in [11], in assay [12], in [13] and in assay [14] was “inactive” throughout. Further, the Potency result in [15], in [18] and in [19] was “inactive” in each case. Further, the Potency was 6.73 µM (active) and 8.63 µM (active) in [2]; “inactive and 13.7 µM (active)” in assay [16].

For the origin of these results see PubChem BioAssay (Tox21).
